From publication PMC7862700, “An all-to-all approach to the identification of sequence-specific readers for epigenetic DNA modifications on cytosine”

Key:
Assay in all cases: DAPPL (digital affinity profiling via proximity ligation, sequencing); 10 mM Tris-HCl pH 7.5, 50 mM NaCl, 1 mM DTT, 4% glycerol, room temperature, 30 min; GST-TFs on glutathione beads, 16-mer random dsDNA library, 0.1% formaldehyde crosslink after washing; high values mean tight binding
Conditions in all cases: protein: recombinant; tags: N-terminal GST; dsDNA, one strand shown
[1] = molecular target: T1, FLI1 (Homo sapiens, UniProt Q01543 1-452)
T1 sequence: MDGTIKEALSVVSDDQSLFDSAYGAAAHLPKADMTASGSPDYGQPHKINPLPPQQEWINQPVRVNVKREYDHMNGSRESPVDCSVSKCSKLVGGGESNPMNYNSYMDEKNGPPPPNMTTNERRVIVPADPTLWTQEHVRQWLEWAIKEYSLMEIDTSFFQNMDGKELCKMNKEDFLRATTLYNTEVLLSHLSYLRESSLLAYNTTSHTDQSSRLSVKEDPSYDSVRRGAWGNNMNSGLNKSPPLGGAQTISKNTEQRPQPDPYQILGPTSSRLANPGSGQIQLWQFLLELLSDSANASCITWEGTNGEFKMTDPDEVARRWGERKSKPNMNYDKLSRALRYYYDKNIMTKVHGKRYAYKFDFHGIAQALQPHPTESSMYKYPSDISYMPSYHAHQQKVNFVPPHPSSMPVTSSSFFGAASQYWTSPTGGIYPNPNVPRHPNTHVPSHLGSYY
In short: (§1)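 Human transcription factors fused to GST were expressed in yeast, captured on glutathione beads, given DNA barcodes and pooled with a GST-only negative control. Pools were incubated with 200 nmole of a 16-mer random double-stranded DNA library in Tris/NaCl/DTT/glycerol buffer at room temperature for 30 min. They were then washed, crosslinked with 0.1% formaldehyde, proximity-ligated (BsaI/T4 ligase, 1 h, 37 °C), PCR-amplified and sequenced on an Illumina NextSeq500. Binding signal is each 6-mer's read frequency for a factor divided by its frequency for the GST control.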

[2] = molecular target: T2, ELK1 (Homo sapiens, UniProt P19419 1-428)
T2 sequence: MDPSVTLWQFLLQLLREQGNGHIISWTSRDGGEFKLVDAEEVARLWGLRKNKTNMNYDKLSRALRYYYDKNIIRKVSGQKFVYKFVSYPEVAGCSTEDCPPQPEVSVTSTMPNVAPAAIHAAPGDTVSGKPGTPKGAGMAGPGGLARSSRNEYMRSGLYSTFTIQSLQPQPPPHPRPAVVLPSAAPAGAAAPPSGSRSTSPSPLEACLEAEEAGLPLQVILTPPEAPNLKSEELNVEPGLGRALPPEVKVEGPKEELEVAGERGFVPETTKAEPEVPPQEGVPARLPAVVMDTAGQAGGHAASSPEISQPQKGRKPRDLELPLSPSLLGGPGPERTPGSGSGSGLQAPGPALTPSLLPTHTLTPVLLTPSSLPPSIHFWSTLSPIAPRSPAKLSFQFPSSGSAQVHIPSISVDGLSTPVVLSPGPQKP
In short: as §1

[3] = molecular target: T3, GABPA (Homo sapiens, UniProt Q06546 1-454)
T3 sequence: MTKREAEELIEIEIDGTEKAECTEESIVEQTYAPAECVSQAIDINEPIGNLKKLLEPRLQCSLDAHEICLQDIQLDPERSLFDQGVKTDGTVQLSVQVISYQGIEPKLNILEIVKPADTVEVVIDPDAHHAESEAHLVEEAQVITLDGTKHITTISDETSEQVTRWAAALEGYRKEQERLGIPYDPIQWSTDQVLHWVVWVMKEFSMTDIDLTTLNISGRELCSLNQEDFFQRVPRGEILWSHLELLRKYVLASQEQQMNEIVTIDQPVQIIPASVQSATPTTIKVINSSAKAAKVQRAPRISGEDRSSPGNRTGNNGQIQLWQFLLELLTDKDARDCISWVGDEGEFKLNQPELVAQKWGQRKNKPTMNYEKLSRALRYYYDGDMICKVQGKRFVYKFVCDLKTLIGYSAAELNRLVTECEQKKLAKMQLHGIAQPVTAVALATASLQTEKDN
In short: as §1

[4] = molecular target: T4, ERG (Homo sapiens, UniProt P11308 1-479)
T4 sequence: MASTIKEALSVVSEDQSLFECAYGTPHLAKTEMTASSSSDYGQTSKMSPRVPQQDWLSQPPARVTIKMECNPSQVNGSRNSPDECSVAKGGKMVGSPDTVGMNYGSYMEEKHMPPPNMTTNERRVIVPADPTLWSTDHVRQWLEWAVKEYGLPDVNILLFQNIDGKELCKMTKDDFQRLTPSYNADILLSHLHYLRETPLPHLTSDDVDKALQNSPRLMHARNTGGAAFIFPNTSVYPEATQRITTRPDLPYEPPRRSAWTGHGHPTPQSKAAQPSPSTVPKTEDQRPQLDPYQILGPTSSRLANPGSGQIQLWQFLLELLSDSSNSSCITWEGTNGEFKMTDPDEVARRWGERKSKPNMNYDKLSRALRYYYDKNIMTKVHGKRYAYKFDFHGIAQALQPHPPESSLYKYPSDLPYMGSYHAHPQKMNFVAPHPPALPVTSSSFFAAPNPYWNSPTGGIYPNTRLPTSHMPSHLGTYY
In short: as §1

[5] = molecular target: ELF1 (Homo sapiens, UniProt P32519 1-619)
ELF1, sequence (P32519 whole entry): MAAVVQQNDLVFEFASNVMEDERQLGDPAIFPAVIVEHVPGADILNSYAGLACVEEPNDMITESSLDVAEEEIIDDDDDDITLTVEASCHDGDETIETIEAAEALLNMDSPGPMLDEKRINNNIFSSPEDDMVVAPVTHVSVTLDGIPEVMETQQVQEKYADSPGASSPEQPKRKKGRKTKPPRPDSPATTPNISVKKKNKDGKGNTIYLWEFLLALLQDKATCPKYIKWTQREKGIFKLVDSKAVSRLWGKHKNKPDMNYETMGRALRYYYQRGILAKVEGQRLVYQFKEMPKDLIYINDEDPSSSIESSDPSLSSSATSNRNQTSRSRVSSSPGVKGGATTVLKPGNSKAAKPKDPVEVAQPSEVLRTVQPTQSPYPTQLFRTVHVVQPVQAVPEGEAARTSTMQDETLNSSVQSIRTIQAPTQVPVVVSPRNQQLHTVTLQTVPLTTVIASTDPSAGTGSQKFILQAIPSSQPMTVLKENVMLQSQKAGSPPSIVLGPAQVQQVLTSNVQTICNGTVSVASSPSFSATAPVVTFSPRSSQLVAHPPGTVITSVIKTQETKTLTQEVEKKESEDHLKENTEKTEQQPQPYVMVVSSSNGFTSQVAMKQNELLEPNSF
In short: as §1

[6] = molecular target: T5, EHF (Homo sapiens, UniProt Q9NZC4 1-300)
T5 sequence: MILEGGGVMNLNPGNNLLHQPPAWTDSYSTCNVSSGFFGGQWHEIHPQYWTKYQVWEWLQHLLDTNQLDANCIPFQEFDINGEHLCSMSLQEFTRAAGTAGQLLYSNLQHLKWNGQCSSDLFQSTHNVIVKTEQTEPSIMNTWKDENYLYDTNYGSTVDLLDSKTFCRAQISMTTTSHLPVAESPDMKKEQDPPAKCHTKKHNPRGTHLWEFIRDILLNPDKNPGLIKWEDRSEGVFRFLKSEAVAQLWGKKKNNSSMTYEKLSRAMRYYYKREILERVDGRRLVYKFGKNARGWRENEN
In short: as §1

[7] = molecular target: SPI1 (Homo sapiens, UniProt P17947 1-270)
In short: as §1

[8] = molecular target: SPIB (Homo sapiens, UniProt Q01892 1-262)
SPIB, sequence (Q01892 whole entry): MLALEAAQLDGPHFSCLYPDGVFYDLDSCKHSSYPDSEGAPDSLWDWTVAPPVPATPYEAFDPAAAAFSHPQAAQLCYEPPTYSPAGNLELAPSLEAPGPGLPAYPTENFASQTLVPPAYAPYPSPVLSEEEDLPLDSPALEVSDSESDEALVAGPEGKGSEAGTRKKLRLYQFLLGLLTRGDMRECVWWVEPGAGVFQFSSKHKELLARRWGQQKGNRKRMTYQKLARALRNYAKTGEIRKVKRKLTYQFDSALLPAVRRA
In short: as §1

[9] = molecular target: T6, ELK3 (Homo sapiens, UniProt P41970 1-407)
T6 sequence: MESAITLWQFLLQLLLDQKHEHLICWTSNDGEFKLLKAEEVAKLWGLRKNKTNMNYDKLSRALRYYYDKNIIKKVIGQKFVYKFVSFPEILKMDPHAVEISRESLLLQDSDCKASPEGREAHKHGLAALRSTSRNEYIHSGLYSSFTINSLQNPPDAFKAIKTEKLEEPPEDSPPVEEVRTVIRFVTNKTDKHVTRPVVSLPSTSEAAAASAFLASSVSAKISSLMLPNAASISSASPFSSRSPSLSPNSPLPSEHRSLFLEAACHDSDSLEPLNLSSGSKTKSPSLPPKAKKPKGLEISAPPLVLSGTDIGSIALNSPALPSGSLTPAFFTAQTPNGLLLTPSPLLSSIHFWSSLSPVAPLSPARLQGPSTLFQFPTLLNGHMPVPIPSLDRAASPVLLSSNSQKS
In short: as §1

[10] = molecular target: T7, FEV (Homo sapiens, UniProt Q99581 1-238)
T7 sequence: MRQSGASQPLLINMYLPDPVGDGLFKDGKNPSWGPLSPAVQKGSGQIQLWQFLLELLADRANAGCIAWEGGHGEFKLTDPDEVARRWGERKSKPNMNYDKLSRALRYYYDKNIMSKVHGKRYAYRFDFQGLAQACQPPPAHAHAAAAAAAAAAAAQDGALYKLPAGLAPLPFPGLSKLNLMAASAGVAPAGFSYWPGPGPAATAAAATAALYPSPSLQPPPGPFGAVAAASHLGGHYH
In short: as §1

[11] = molecular target: ETV5 (Homo sapiens, UniProt P41161 1-510)
ETV5, sequence (P41161 whole entry): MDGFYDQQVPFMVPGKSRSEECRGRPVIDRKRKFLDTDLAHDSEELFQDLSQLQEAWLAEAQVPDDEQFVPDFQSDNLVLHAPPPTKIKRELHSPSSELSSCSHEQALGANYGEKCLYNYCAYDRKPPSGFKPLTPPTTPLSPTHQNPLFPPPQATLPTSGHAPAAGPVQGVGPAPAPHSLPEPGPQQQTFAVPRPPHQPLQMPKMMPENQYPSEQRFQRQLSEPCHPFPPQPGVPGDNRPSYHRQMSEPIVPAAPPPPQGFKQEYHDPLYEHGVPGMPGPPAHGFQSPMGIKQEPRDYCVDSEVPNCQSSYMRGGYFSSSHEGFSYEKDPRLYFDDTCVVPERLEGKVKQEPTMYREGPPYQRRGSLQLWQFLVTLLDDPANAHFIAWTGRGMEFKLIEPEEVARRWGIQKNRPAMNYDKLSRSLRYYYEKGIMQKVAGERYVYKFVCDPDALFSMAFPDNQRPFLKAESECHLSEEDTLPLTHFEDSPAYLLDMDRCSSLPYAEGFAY
In short: as §1

[12] = molecular target: T8, SPIC (Homo sapiens, UniProt Q8N5J4 1-248)
T8 sequence: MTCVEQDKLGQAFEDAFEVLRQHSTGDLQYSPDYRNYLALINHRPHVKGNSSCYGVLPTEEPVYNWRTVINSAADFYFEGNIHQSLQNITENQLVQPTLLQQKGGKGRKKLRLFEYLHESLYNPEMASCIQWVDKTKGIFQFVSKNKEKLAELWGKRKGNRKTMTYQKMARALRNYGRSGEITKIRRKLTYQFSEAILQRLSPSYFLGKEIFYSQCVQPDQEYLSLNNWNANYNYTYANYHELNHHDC
In short: as §1

[13] = molecular target: ELF4 (Homo sapiens, UniProt Q99607 1-663)
ELF4, sequence (Q99607 whole entry): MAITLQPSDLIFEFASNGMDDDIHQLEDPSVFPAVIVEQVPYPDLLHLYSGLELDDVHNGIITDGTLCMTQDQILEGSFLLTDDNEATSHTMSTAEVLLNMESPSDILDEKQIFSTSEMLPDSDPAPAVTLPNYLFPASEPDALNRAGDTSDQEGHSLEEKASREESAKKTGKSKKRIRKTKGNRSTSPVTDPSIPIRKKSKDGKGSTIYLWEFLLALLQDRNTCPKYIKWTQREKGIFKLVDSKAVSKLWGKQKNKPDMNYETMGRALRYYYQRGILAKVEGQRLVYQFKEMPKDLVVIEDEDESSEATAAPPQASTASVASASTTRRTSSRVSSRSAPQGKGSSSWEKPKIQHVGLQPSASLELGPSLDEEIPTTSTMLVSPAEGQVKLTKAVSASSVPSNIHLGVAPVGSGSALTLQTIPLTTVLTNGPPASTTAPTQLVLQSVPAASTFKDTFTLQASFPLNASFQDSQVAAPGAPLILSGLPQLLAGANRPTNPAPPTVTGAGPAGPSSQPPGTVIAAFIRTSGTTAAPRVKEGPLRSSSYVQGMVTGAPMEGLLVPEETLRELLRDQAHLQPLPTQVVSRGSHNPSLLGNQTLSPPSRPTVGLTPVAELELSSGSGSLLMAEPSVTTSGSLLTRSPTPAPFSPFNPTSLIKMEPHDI
In short: as §1

[14] = molecular target: T9, ELK4 (Homo sapiens, UniProt P28324-2 1-405)
T9 sequence: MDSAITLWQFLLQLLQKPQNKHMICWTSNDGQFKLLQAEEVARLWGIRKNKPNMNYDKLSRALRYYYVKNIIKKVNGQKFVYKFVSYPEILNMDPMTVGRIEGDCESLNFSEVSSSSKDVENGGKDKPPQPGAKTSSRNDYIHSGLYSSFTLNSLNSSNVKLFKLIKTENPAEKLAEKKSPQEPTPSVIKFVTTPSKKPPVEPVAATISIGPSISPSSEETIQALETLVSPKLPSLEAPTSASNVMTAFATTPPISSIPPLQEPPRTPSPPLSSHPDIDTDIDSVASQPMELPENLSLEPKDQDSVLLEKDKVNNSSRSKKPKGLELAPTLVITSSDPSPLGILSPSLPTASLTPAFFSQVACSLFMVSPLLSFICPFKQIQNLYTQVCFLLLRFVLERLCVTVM
In short: as §1

[15] = molecular target: T10, ETV2 (Homo sapiens, UniProt O00321 1-342)
T10 sequence: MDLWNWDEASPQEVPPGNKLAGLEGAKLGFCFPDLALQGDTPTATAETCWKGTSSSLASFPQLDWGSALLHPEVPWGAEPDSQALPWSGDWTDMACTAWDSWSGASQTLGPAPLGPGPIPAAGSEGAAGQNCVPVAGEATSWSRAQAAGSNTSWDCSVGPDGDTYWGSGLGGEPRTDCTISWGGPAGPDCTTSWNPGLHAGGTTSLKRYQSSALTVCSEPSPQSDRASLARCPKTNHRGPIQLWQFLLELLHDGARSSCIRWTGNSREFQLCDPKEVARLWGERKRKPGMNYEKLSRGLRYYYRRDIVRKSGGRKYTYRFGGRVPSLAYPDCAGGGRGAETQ
In short: as §1

[16] = molecular target: T11, ELF3 (Homo sapiens, UniProt P78545 1-371)
T11 sequence: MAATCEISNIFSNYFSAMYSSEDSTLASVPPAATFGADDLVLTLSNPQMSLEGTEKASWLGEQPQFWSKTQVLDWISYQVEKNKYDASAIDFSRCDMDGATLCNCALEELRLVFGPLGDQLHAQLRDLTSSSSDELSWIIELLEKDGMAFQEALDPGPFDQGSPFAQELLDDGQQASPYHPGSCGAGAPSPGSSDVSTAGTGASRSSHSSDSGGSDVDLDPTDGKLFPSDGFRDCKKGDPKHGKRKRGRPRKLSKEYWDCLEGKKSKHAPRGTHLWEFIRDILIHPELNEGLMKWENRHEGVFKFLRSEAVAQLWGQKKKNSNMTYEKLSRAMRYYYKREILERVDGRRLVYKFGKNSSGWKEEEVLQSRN
In short: as §1

[17] = molecular target: ETV1 (Homo sapiens, UniProt P50549 1-477)
ETV1, sequence (P50549 whole entry): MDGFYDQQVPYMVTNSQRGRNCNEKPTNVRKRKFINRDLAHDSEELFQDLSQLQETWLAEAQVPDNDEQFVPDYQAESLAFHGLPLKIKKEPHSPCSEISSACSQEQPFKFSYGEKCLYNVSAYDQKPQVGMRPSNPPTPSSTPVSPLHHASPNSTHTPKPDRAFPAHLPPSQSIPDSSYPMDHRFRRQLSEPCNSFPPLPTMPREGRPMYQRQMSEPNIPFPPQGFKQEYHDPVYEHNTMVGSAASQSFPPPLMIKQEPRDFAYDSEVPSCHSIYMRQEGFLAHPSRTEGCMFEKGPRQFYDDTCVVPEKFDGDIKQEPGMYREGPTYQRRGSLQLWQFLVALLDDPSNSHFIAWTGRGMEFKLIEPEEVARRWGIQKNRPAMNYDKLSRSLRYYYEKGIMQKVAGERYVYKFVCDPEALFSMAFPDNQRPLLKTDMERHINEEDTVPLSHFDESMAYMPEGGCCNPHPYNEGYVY
In short: as §1

GGATGT
binding signal [1]: 1.5 fold enrichment (6-mer frequency, TF over GST control)
binding signal [2]: 1.7 fold enrichment (6-mer frequency, TF over GST control)
binding signal [3]: 1.39 fold enrichment (6-mer frequency, TF over GST control)
binding signal [4]: 1.82 fold enrichment (6-mer frequency, TF over GST control)
binding signal [5]: 1.44 fold enrichment (6-mer frequency, TF over GST control)
binding signal [6]: 1.74 fold enrichment (6-mer frequency, TF over GST control)
binding signal [7]: 1.53 fold enrichment (6-mer frequency, TF over GST control)
binding signal [8]: 1.61 fold enrichment (6-mer frequency, TF over GST control)
binding signal [9]: 1.65 fold enrichment (6-mer frequency, TF over GST control)
binding signal [10]: 2.08 fold enrichment (6-mer frequency, TF over GST control)
binding signal [11]: 1.77 fold enrichment (6-mer frequency, TF over GST control)
binding signal [12]: 1.41 fold enrichment (6-mer frequency, TF over GST control)
binding signal [13]: 1.39 fold enrichment (6-mer frequency, TF over GST control)
binding signal [14]: 1.36 fold enrichment (6-mer frequency, TF over GST control)
binding signal [15]: 1.44 fold enrichment (6-mer frequency, TF over GST control)
binding signal [16]: 1.61 fold enrichment (6-mer frequency, TF over GST control)
binding signal [17]: 1.69 fold enrichment (6-mer frequency, TF over GST control)

CTGTCC
binding signal [1]: 1.34 fold enrichment (6-mer frequency, TF over GST control)
binding signal [2]: 1.22 fold enrichment (6-mer frequency, TF over GST control)
binding signal [3]: 1.29 fold enrichment (6-mer frequency, TF over GST control)
binding signal [4]: 1.28 fold enrichment (6-mer frequency, TF over GST control)
binding signal [5]: 1.28 fold enrichment (6-mer frequency, TF over GST control)
binding signal [6]: 1.36 fold enrichment (6-mer frequency, TF over GST control)
binding signal [7]: 1.25 fold enrichment (6-mer frequency, TF over GST control)
binding signal [8]: 1.27 fold enrichment (6-mer frequency, TF over GST control)
binding signal [9]: 1.1 fold enrichment (6-mer frequency, TF over GST control)
binding signal [10]: 1.19 fold enrichment (6-mer frequency, TF over GST control)
binding signal [11]: 1.41 fold enrichment (6-mer frequency, TF over GST control)
binding signal [12]: 1.13 fold enrichment (6-mer frequency, TF over GST control)
binding signal [13]: 1.28 fold enrichment (6-mer frequency, TF over GST control)
binding signal [14]: 1.24 fold enrichment (6-mer frequency, TF over GST control)
binding signal [15]: 1.2 fold enrichment (6-mer frequency, TF over GST control)
binding signal [16]: 1.17 fold enrichment (6-mer frequency, TF over GST control)
binding signal [17]: 1.4 fold enrichment (6-mer frequency, TF over GST control)
